# Measured values taken from PubChem BioAssay AID624331 (National Center for Advancing Translational Sciences (NCATS), 2012).
# Inconclusive results are not listed. Values without a mark were called inactive. Active and inactive are the calls of the source. The call rests on the fitted dose curve; in most records, active means well fitted activation curve with a large enough effect; inconclusive means small, poorly fitted or top-dose-only effect; inactive means no such curve, though single readings can be large or run the other way.
# Test: qHTS assay for re-activators of p53 using a Luc reporter: Hit Validation with no p53 Expressed; on activity change, positive = activation: 0% is about no effect
# Settings: p53-null cells, luciferase reporter counter-screen; series mostly up to 46.1 µM; activity change, positive = activation: at the top concentration
# Procedure, shortened: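 Counter-screen of primary hits in a cell line not transfected with p53, in Opti-MEM with 10% FBS; compounds at several concentrations (10 mM stock, 1:5; top 46.1 µM in well), 24 h at 37 deg C, 5% CO2. Luminescence read after 10 min with Amplite reagent.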
# Potency means the concentration at half of the fitted maximal effect.
SMILES,Potency,"activity change, positive = activation [%]"
Cn1c(C(=O)Nc2ccc3c(c2)OCCO3)cc2sccc21,1160 nM (active),–
Cc1noc(C)c1C(=O)Nc1nc(-c2ccc(F)cc2)cs1,–,-37.1
CC(C)CCn1cnc2c(cnn2-c2ccc(F)cc2)c1=O,–,30
Cc1csc(NC(=O)CSc2nnc(-c3cccs3)n2C)n1,–,-34.1
Cc1cc(Br)c(S(=O)(=O)NCCN2CCOCC2)cc1C,–,-38.1
COC(=O)C1=C(C(=O)c2ccccc2)C(c2ccc(OC)c(OC)c2)Nc2nnnn21 (centres undefined),–,-13.2
Cc1ccc(S(=O)(=O)CNC(=O)c2ccccc2)cc1,–,-19.2
C/C(=N\N=c1/scc(C)n1Cc1ccco1)c1cccc([N+](=O)[O-])c1,–,26.8
Cn1c(=NC(=O)c2ccco2)sc2cccc(F)c21,–,33.8
Cc1ccc2nc(-c3ccc(NC(=O)COC(=O)c4cncc(Br)c4)cc3)sc2c1,–,-17.4
O=C(Nc1ccc(NC(=O)C23CC4CC(CC(C4)C2)C3)cn1)c1ccco1,–,12.5
COC(=O)Cc1n[nH]c(=S)[nH]c1=O,–,-10.7
O=C(CCCN1C(=O)/C(=C/c2ccco2)SC1=S)Nc1ccccc1,–,-23.8
COc1ccc(N2COC3c4cccc5cccc(c45)C32)cc1 (centres undefined),–,472
Cc1ccc(S(=O)(=O)NCC(=O)NCC(=O)N2CCC(C)CC2)cc1,–,-34.7
CC(C)(C)c1ccc(/C=N/Nc2ccc(C(=O)O)cc2)cc1,–,-29.8
COc1cc(C(=O)NCC(=O)Nc2c(C)cccc2C)ccc1OCc1ccccc1,–,-7.54
CS(=O)(=O)n1nc(-c2ccc(Cl)cc2)nc1SCc1ccccc1,–,68.8
CCN1C(=O)C(=O)N(CC(=O)c2cc(C)n(C3CC3)c2C)C1=O,–,50
Cc1ccccc1S(=O)(=O)Nc1nc2ccccc2nc1N1CCc2ccccc2C1,–,50.8

SMILES,Potency,"activity change, positive = activation [%]"
Cc1cc(C(=O)COc2ncnc3sccc23)c(C)n1C1CC1,–,-19.7
Cc1ccc(C2C(C#N)=C(N)Oc3cc4c(cc32)OCO4)cc1 (centres undefined),–,41
COc1ccc2cc(C3(C)NC(=O)N(CC(=O)Nc4c(C)n(C)n(-c5ccccc5)c4=O)C3=O)ccc2c1 (centres undefined),–,-34.1
COc1cc(/C=N/Nc2nc3ccccc3s2)ccc1OC(=O)c1ccccc1F,–,28.2
Cc1cc(-c2ccccc2)n2ncc(-c3ccccc3)c2n1,1840 nM (active),–
COc1ccc(NC(=O)c2ccccc2)cc1,–,6.54
Cc1ccc(CSc2nc3ccncc3[nH]2)cc1,–,-58
O=C(COc1ccccc1Cl)Nc1ccc(Cl)cn1,–,80.6
O=C(Cc1ccccc1)Nc1ccc(NC(=O)c2cccnc2)cc1,–,-13.4
O=C(/C=C/c1cnc2ccccc2n1)NC12CC3CC(CC(C3)C1)C2,–,76.4
N#Cc1ccccc1NC(=O)c1cccc(COc2ccc(Cl)cc2Cl)c1,116 nM (active),–
COc1ccc(C(c2nnnn2CCc2ccccc2)N2CCN(C3CCCC3)CC2)cc1 (centres undefined),–,66
CCOc1ccc(NC(=O)C(c2ccccn2)N(C(=O)CCl)c2ccc(OC)cc2)cc1 (centres undefined),–,0.805
N#Cc1cccc(N=Cc2c(O)ccc3ccccc23)c1,–,16.7
CCOc1ccc(NS(=O)(=O)c2ccc(C(=O)NC3CCN(Cc4ccccc4)CC3)cc2)cc1,–,-28.9
CCOC(=O)c1cccc(C2=CC(=O)C[C@H](c3ccc(OC)cc3)C2)c1,–,43.4
COCCn1c(C)cc(C(=O)CSc2nc3ccccc3s2)c1C,–,-4.14
CN(C)c1ccc(CNC2CC(C)(C)NC(C)(C)C2)cc1,–,24.5
Cc1ccc2c(c1)CCCN2C(=O)Nc1ccc2c(c1)OCO2,–,-5.86
